Tg IFNy HTS = blocks Toxoplasma gondii growth in the presence of IFN-gamma; AID 1259416; hit rate 3.8% among 69,000; Toxoplasma gondii growth in IFN-gamma-treated host cells; hits give low values; activity change, negative = inhibition, % (no concentration beside the values); in the data active = activity change below about -70%, passing the limit was not always enough;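 also: host cells are HeLa cells infected with Toxoplasma gondii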
Numbers without * were called inactive; ! = repeats disagree. Only a selection was taken, and hits are over-represented in it overall.

Results for CNC(=O)[C@@H]1COC[C@@H]2CN(Cc3ccncc3)C[C@@H]21 ?
Tg IFNy HTS: -14

Results for COc1ncccc1CN1CC[C@@H]2C[C@H](c3n[nH]c(C)n3)O[C@H]2C1 ?
Tg IFNy HTS: -44

Results for CCCN(CCC)C1CCc2cccc(O)c2C1 (centres undefined) ?
Tg IFNy HTS: 16

Results for CCCN1CCC[C@@H]2Cc3nc(N)ncc3C[C@H]21 ?
Tg IFNy HTS: 13

Results for C[C@H](N)Cn1ccc2cc(F)c(Cl)cc21 ?
Tg IFNy HTS: 2

What do the screens show for `Cc1noc(C)c1CN1CCCC2(CN(CC(=O)O)CCO2)C1` (centres undefined)?
Tg IFNy HTS: 0

What do the screens show for `Cc1nc(CN2C[C@@H]3CN(Cc4c(C)noc4C)C[C@H]3C2=O)cs1`?
Tg IFNy HTS: -5

How did CCCC1C(c2ccccc2)NC(c2ccccc2)CC1(O)c1ccc(F)cc1 (centres undefined) do in these assays?
Tg IFNy HTS: -97*

How did CC(C)(C)CN1CC2CN(C(=O)CCc3cccnc3)CC2C1 (centres undefined) do in these assays?
Tg IFNy HTS: 15

What do the screens show for `CC(Cn1cncn1)NCc1ccc2nonc2c1` (centres undefined)?
Tg IFNy HTS: 13

Results for Cc1noc(C)c1CN1CC[C@@H]2C[C@H](c3nccs3)O[C@H]2C1 ?
Tg IFNy HTS: 51

What do the screens show for `c1ccc(CN2CCOCC3(CCN(Cc4ccco4)C3)C2)nc1` (centres undefined)?
Tg IFNy HTS: 29

Results for CCCCCCC(C)(C)c1ccc(C2CC(O)CCC2CCCO)c(O)c1 (centres undefined) ?
Tg IFNy HTS: -79*

Results for CC(=O)O[C@@H]1C[C@@]2(C)[C@H](c3ccoc3)C[C@H]3O[C@]32[C@]2(C)C(=O)C(=O)C3C(C)(C)C(=O)C=C[C@]3(C)C12 (some centres undefined) ?
Tg IFNy HTS: -83*

Results for C[C@@H]1O[C@@H](O[C@H]2C[C@@H](O)[C@]3(CO)[C@H]4[C@H](O)C[C@]5(C)[C@@H](C6COC(=O)C6)CC[C@]5(O)[C@@H]4CC[C@]3(O)C2)[C@H](O)[C@H](O)[C@H]1O (some centres undefined) ?
Tg IFNy HTS: -99*

How did Cc1ccc2c(n1)N(CC1CC1)CCN(c1ncccn1)C2 do in these assays?
Tg IFNy HTS: 6

How did CSCCC(NC(=O)C(Cc1ccccc1)NC(=O)CNC(=O)CNC(=O)C(N)Cc1ccc(O)cc1)C(=O)O (centres undefined) do in these assays?
Tg IFNy HTS: 18

How did CCO[C@@H]1C[C@@H]2CN(C(=O)Cc3ccccn3)CCN2C1 do in these assays?
Tg IFNy HTS: -50

Results for CCO[C@H]1CC[C@@H]2[C@H]1OCCN2Cc1cc(C)on1 ?
Tg IFNy HTS: -81*

Results for O=C(Nc1ccccc1)c1cc2cccnc2n(Cc2ccc(F)cc2)c1=O ?
Tg IFNy HTS: 78

Results for CC(=O)Nc1ccc(NC(=O)c2cc3cccnc3n(Cc3ccccc3F)c2=O)cc1 ?
Tg IFNy HTS: 83

What do the screens show for `CCNC(=O)[C@H]1O[C@@H](n2cnc3c(N)ncnc32)[C@H](O)[C@@H]1O`?
Tg IFNy HTS: 7

How did C/C(=C\c1ccco1)CN1CCC2(CCNCC2)C1 do in these assays?
Tg IFNy HTS: 9

Results for CC(C)N1CCO[C@H]2CN(C(=O)N(C)C)C[C@@H]21 ?
Tg IFNy HTS: 24

What do the screens show for `COCCN1CCO[C@H]2CN(S(=O)(=O)c3cccnc3)C[C@@H]2C1`?
Tg IFNy HTS: 2

How did c1ccc(CN2CC[C@H]3[C@@H]2CCN3Cc2cccs2)nc1 do in these assays?
Tg IFNy HTS: -14

Results for Cc1cnc(N2CCN(CC3CC3)c3ncccc3C2)nc1 ?
Tg IFNy HTS: -49

Results for O=[N+]([O-])c1ccc(O)c([N+](=O)[O-])c1 ?
Tg IFNy HTS: -79*!

Results for Cc1cccc(CN2C(=O)C[C@H]3[C@H]2CCN3Cc2cccs2)n1 ?
Tg IFNy HTS: -93*

How did CC(=O)Nc1ccccc1NC(=O)CNC(C)Cc1ncccc1C (centres undefined) do in these assays?
Tg IFNy HTS: -33

What do the screens show for `Cc1noc(C)c1CN1CCO[C@@H]2CN(C(C)C)C[C@@H]21`?
Tg IFNy HTS: 134

How did CN(C)C(=O)Oc1cc(=O)n(C)c2ccccc12 do in these assays?
Tg IFNy HTS: -21

How did Cc1ccc(CN2C[C@H](OCc3ccccn3)[C@@H]3COC[C@@H]32)o1 do in these assays?
Tg IFNy HTS: inactive

What do the screens show for `Fc1ccccc1CO[C@@H]1C[C@@H]2CN(c3ncccn3)CCN2C1`?
Tg IFNy HTS: 208

What do the screens show for `CN1C[C@@H](NC(=O)C2CC2)C2OCCCC21` (some centres undefined)?
Tg IFNy HTS: -24
